p53 reactivator: qHTS assay for re-activators of p53 using a Luc reporter; H1299 p53-A138V BP100-luciferase reporter, luminescence, 24 h; Potency, µM (doses to about 92.2 µM), for the others: at the highest dose activity change, positive = activation, hits mostly activators; 320,000 tested, 0.063% active; AID 504706, 2011; note: % of control where 0% means no effect; nearly all actives have a fitted effect of over 45% in size
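p53-null H1299 cells stably carrying temperature-sensitive p53-A138V and a BP100-luciferase reporter were pinned with compounds (4-point, 1:5 series) and held 24 hrs at 37 deg C. Luminescence was read 10 min after detection reagent.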
Rab9 promoter act: qHTS Assay for Rab9 Promoter Activators; Huh7 Rab9 promoter-luciferase reporter, luminescence, 24 h; Potency, µM (doses to about 9.22 µM), without a hit: top-dose activation, negative = inhibition, actives largely listed as activators; 320,000 tested, 2.8% active; AID 485297, 2010; note: % of control where 0% means no effect; nearly all actives have a fitted effect of over 60% in size
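Huh7 reporter line, Rab9 promoter upstream of luciferase. Compound exposure 24 h at 37 °C in reduced-serum medium with 10% FBS. Read-out: luminescence.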
NPC1 prom act: qHTS Assay for NPC1 Promoter Activators | Potency, µM (titrated, usually from 9.22 µM), inactives show at the highest dose activation, actives largely listed as activators | AID 485313, 2010 | 320,000 tested, 2.4% active | Huh7 NPC1 promoter luciferase reporter, 24 h; note: % of control where 0% means no effect; nearly all actives have a fitted effect of over 60% in size
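Compounds in DMSO were transferred onto Huh7 NPC1-luciferase reporter cells pre-incubated 2 h; after 24 h at 37 °C, Amplite reagent was dispensed and luminescence recorded 10 min later.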
SMN2 splice enh: qHTS Assay for Enhancers of SMN2 Splice Variant Expression; 210,000 tested, 2.8% active; AID 1458, 2008; Potency, µM (titrated, usually from 46.1 µM), without a hit: at the highest dose activity change, positive = activation, hits mostly activators; HEK293 SMN2-luciferase splicing reporter, luminescence, 30-36 h; note: % of control where 0% means no effect; nearly all actives have a fitted effect of over 55% in size
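HEK293 cells carry an SMN2 […]–luciferase reporter in which exon 7 inclusion puts luciferase in frame. Cells were plated 10-12 h before compound addition, then incubated 30-36 h at 37C. ONE-Glo luminescence was read; sodium butyrate at 4.5 mM final served as control.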
ELG1 genotoxic: qHTS screen for small molecules that induce genotoxicity in human embryonic kidney (HEK293T) cells expressing luciferase-tagged ELG1. HEK293T ELG1-luciferase reporter, luminescence, 16 h. Potency, µM (top dose mostly 46 µM), for inactives: at the highest dose activity change, positive = activation, actives largely listed as activators. 330,000 tested, 1.3% active. AID 504466, 2011; note: % of control where 0% means no effect; nearly all actives have a fitted effect of over 60% in size
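HEK293T cells expressing luciferase-tagged ELG1 were exposed to compound or DMSO vehicle for 16 hr at 37 °C and 5% CO2. Luciferase activity was then measured with ONE-Glo after 30 min at room temperature.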
FLuc counter: qHTS profiling assay for firefly luciferase inhibitor/activator using purifed enzyme and Km concentrations of substrates (counterscreen for miR-21 project) | purified FLuc, Km substrates, luminescence inhibition | AID 588342, 2011 | Potency, µM (titrated, usually from 57.5 µM), inactives show at the highest dose activity change, negative = inhibition, actives largely listed as inhibitors | 360,000 tested, 6.9% active | Luciferin 4-monooxygenase (Photinus pyralis), P08659;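 note: plate controls were vehicle for no effect and reference inhibitor for full effect; nearly all actives have a fitted effect of over 55% in size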
Target sequence (P08659 whole entry, looked up): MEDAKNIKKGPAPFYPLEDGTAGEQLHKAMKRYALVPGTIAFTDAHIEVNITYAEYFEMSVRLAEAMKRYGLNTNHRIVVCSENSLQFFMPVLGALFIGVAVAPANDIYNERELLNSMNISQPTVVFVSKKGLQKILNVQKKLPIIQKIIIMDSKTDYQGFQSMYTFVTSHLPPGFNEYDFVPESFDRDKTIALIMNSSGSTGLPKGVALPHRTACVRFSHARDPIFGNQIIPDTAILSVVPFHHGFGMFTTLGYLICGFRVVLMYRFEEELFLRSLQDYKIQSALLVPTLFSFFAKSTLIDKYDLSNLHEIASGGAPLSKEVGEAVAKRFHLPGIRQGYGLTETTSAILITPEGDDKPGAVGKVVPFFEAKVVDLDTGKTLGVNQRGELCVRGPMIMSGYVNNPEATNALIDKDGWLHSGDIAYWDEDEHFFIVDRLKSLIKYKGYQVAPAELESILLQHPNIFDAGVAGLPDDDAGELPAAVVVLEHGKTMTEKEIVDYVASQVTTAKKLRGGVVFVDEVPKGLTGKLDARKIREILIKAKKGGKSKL
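Purified P. pyralis luciferase, 10 nM final, with Km-level 10 uM D-luciferin and 10 uM ATP in 50 mM Tris acetate pH 7.5, 10 mM Mg acetate, 0.01% Tween-20, 0.05% BSA; 6-point qHTS titration about 60 µM downward; luminescence read.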
Starred values were filed as active, the others as inactive; ? = inconclusive; / = not tested or not shown; [ ] = dose if it differs, or a comment. Sampled rows, rich in hits. Any-hit rate of the full collection: about 7.4%. Calls come from the whole dose curve; as a rule, active = well fitted curve in the direction sought with a large enough effect; inconclusive = small, poorly fitted or top-dose-only effect, or another doubt; inactive = no such curve, though single readings can be large; an effect the other way counts as inactive or inconclusive. Potency is the fitted concentration of half-maximal effect.

SMILES	p53 reactivator	Rab9 promoter act	NPC1 prom act	SMN2 splice enh	ELG1 genotoxic	FLuc counter
COc1ccc2oc(=O)c(C(=O)NCCc3c(C)[nH]c4ccc(F)cc34)cc2c1	/	/	/	-5%	/	2%
O=C(CSc1ncc(-c2ccc(F)cc2)n1Cc1ccco1)Nc1ccc2c(c1)OCO2	/	/	/	-1%	/	19µM*
c1ccc(Nc2nnc(-c3cccc4ccccc34)o2)cc1	17%	?	-5%	/	?	2.1µM*
COc1ccc(/C=N/NC(=O)CC(=O)N/N=C/c2ccc(OC)cc2)cc1	-5%	2%	-3%	?	7%	4%
COc1ccc([C@]23Cc4cc(OC)c(OC)cc4C(O2)c2c(c4ccccc4oc2=O)O3)cc1	/	8%[1.84 µM]	-1%[1.84 µM]	/	/	-17%[11.5 µM]
CC(=O)c1c(C)[nH]c(C(=O)Nc2cccc(C)n2)c1C	3%	0.45µM*	0.35µM*	/	1.6µM*	8.5µM*
Cc1ccc(NC(=O)CSc2nnc(-c3cccs3)o2)cc1S(=O)(=O)N(C)C	2%	3.5µM*	?	?	?	4%
CCOc1ccc2nc(N3CCCC(C(=O)NCCc4ccc(OC)cc4OC)C3)sc2c1 (centres undefined)	/	/	/	14µM*	/	?
O=C(Cn1cc(SCc2ccccc2F)c2ccccc21)N1CCCC1	/	/	/	/	/	17µM*
CCOc1ccc(-c2cc(C(=O)O)c3ccccc3n2)cc1	9%	1.6µM*	?	11µM*	3.3µM*	0.67µM*
CC(=O)Nc1ccc(N=Cc2c(O)c3ccccc3oc2=O)cc1	-2%	-4%	-4%	/	0%	?
c1ccc(CNc2ccc3ccccc3n2)nc1	8%	?	2.2µM*	?	?	4.8µM*
Cc1cccc(N=Nc2ccc(O)c3ncccc23)c1	?	-3%	13%	-51%	12µM*	11µM*
CC1=NN2C(=N)/C(=C\c3ccc(SCc4ccccc4)o3)C(=O)N=C2S1	-2%	2%	-4%	-18%	3%	-6%
O=C(Nc1cc(Cl)ccc1Cl)c1cc(S(=O)(=O)NCCc2ccccc2)ccc1F	/	/	/	/	/	5%
O=C1/C(=C\c2ccc([N+](=O)[O-])cc2)CCc2ccccc21	17%	24%	21%	?	7.3µM*	0.095µM*
Cc1cc(C)nc(Nc2n[nH]c(COc3ccccc3)n2)n1	6%	?	?	-14%	0%	3%
Cc1ccccc1NS(=O)(=O)c1nnc(NC(=O)c2ccc(Br)cc2)s1	10%	-5%	-4%	/	-1%	-16%
COc1cc(NC(=O)c2cc3ccccc3o2)c(OC)cc1Br	-3%	17%	18%	-6%	7%	-12%
Clc1cccc(OCc2nnc(-c3ccccc3Br)o2)c1	25%	17%	26%	/	18%	?
O=C(Nc1nccs1)c1ccc(Br)s1	?	4µM*	?	/	?	15µM*
CCOC(=O)c1c(C)cc(O)c(C=O)c1O	/	/	/	-10%	/	/
CCCn1c(=O)c2sccc2n2c(CCCC(=O)NC3CCCCC3)nnc12	/	/	/	/	/	-1%
COc1ccc(/C=C/C2=NNC(=O)CC2)cc1	19%	2.8µM*	27%	16µM*	?	?
O=C1/C(=C/Nc2cccc([N+](=O)[O-])c2)CCc2ccccc21	?	2.5µM*	2.8µM*	11µM*	?	2.7µM*
SMILES	p53 reactivator	Rab9 promoter act	NPC1 prom act	SMN2 splice enh	ELG1 genotoxic	FLuc counter
Cc1ccccc1C(=O)Nc1ccc(N2CCOCC2)nc1	2%	29%	21%	9%	16%	?
Cc1ccc(Nc2cc(C)c3c(O)cccc3n2)cc1C	?	?	?	/	?	9.5µM*
O=C(O)CCN1C(=O)c2ccc(NC(=O)CCc3ccccc3)cc2C1=O	/	-1%	-2%	/	0%	-3%
O=C(Oc1cccc(Cl)c1)N1CCOCC1	/	-1%	0%	/	-1%	-2%
COc1ccccc1NC(=O)Nc1ccc(Br)cn1	1%	17%	8%	5%	4%	2%
O=C(O)c1sccc1S(=O)(=O)N1CCOCC1	8%	-2%	2%	/	-1%	0%
N#Cc1ccccc1NC(=S)NC(=O)c1cccs1	25%	8%	-1%	/	16%	8.5µM*
COc1ccc(NC(=O)N/C=C/c2ccccc2)cc1	27%	3.5µM*	2µM*	16µM*	?	?
CNc1ccccc1C(=O)OCC(=O)c1ccc(F)cc1	21%	23%	20%	-6%	12%	5.4µM*
COc1ccc(OCc2cc(C(=O)NCCCc3ccccc3)no2)c(Cl)c1	-4%	5%	-20%	/	-9%	?
Cc1cnc(NC(=O)c2cncc(Br)c2)s1	26%	1.3µM*	2.2µM*	/	?	8.5µM*
Cc1ccc(S(=O)(=O)c2nnn3c2nc(N2CCOCC2)c2sccc23)cc1C	/	/	/	/	/	1%
COc1ccc(-n2ncc(C(=O)NCc3cccs3)c2C2CCN(C(=O)OC(C)(C)C)CC2)cc1	/	/	/	/	/	0%
Fc1ccc(N2CCN(C3=Nc4cccc5cccc3c45)CC2)cc1	0%	15%	24%	0%	2%	15µM*
COCCNc1nnc(SC(C)C(=O)Nc2ccc(-c3nc4ccc(C)cc4s3)cc2)s1 (centres undefined)	?	0.28µM*	1.6µM*	/	?	3µM*
COc1ccc(-c2coc3c2c(C)cc2oc(=O)c(CC(=O)O)c(C)c23)cc1	/	/	/	16%	/	7.6µM*
Cc1ccc(/C=C/C(=O)Nc2cccnc2)o1	?	?	26%	?	0%	24µM*
O=C(Oc1ccccc1)N1CCC2(CCCN(c3ccc(-c4ccccc4)cc3)C2)CC1	/	/	/	-8%	/	/
COc1ccccc1C(=O)NCC(=O)N/N=C/c1ccc2c(c1)OCO2	7%	0%	-2%	/	4%	17µM*
COc1ccc2c(c1)[N+](=O)C(/C(C)=N/NC(N)=S)=C(C)[N+]2=O	/	/	/	-1%[9.22 µM]	/	/
COc1cccc(CNC(=O)c2cccc(NC(=O)c3nsc4ccccc34)c2)c1	/	/	/	/	/	6.7µM*

Source: PubChem (National Center for Advancing Translational Sciences (NCATS))
